# aDG glyco act: activators of alpha-DG glycosylation, primary screen, uHTS, Pro5-aDG cells, AlphaScreen; 360,000 tested, 0.22% active; activation, % at 10 µM; alpha-DG glycosylation AlphaScreen (IIH6); 0% Pro5, 100% B10-LARGE cell signal;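 active = activation of at least 8% versus controls, or a plate z-score of at least 8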;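 also: Pro5 are CHO cells carrying HIG-tagged alpha-DG that lacks glycosylation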
# TROY NFkB inh: inhibitors of TROY-driven NF-kB signaling, primary screen, Q293 LMP1-TROYcd cells, NF-kB luciferase, uHTS; Q293 LMP1-TROYcd NF-kB luciferase reporter, 4 h; inhibition, % at 10 µM; 360,000 tested, 0.98% active;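 active = compounds whose plate-normalised and pattern-corrected inhibition of the luciferase reporter signal at the single screening dose is 50% or more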
# TWEAK Fn14 block: inhibitors of TWEAK-Fn14 signaling, primary screen, luciferase reporter cells, uHTS | TWEAK-stimulated Fn14 reporter cells, luciferase luminescence, 8 h | inhibition, % at 10 µM | AID 1159606, 2016 | 360,000 tested, 2% active; in the data active = inhibition above about 50%
# LMP1 NFkB inh: EBV LMP1-driven NF-kappaB luciferase reporter inhibitors, primary screen, cell-based, luminescence, single point | LMP1-induced NF-kappaB luciferase reporter cells | inhibition, % at 12.5 µM | 350,000 tested, 0.69% active | AID 504558, 2011; in the data active = inhibition above about 41%; inconclusive = no clear call, values can overlap the other calls;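 also: 0% = neutral control wells and 100% = reference inhibitor control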
# HSP90 inh: HSP90 inhibitors, primary screen, cell lysate, luminescence; Heat shock protein HSP 90 (rabbit reticulocyte lysate; luciferase refolding); Rabbit reticulocyte lysate, luciferase refolding luminescence, 3 h; inhibition, % at 5.6 µM; 290,000 tested, 0.91% active;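 active = inhibition above the screen-wide mean plus 3 SD, computed separately per campaign, cut at about 16% in these data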;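 also: 0% = DMSO wells and 100% = 60 µM geldanamycin wells; inhibitors lower the luminescence because luciferase stays unfolded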
# LGR2 antag: inhibitors of bursicon-induced LGR2 CRE-luciferase signal, primary screen, cell-based, HEK293, CRE-luciferase reporter, bursicon stimulation; Drosophila bursicon receptor LGR2 (rickets); bursicon-stimulated, 4 h; inhibition, % at 9.99 µM; 380,000 tested, 0.35% active;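 active = drop in luminescence signal, shown as inhibition above about 50% in the replicate tests, limit read from the data, passing the limit was not always enough; inconclusive = probably only some replicates passing the limit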;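 also: agonist challenge used bursicon conditioned medium at about half maximal strength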
# Active calls of the source: *; u = inconclusive; x = no result shown. Sampled rows, rich in hits. Any-hit rate of the full collection: about 2.6%.
SMILES,aDG glyco act,TROY NFkB inh,TWEAK Fn14 block,LMP1 NFkB inh,HSP90 inh,LGR2 antag
Cn1c(=O)c2ncn(CC(=O)O)c2n(C)c1=O,-0.1,52.4*,-8.7,u,-1.0,-16.0
C[C@H](CO)N1C[C@H](C)[C@@H](CN(C)S(C)(=O)=O)OCCCC[C@H](C)Oc2ccc(NS(C)(=O)=O)cc2C1=O,x,x,x,x,x,20.6
Cc1noc(C)c1S(=O)(=O)N(C)C[C@@H]1OCCCC[C@@H](C)Oc2ccc(NC(=O)Cc3ccccc3)cc2C(=O)N([C@@H](C)CO)C[C@H]1C,x,x,x,x,x,12.5
COc1ccc(-c2nc(CN3CCN(c4ncnc5ccccc45)CC3)c(C)o2)c(OC)c1,6.0,29.3,59.0*,16.9,2.2,8.5
Cn1nnnc1Sc1ncnc2scc(-c3ccc[nH]3)c12,-0.1,-1.3,70.5*,-9.7,x,45.0
COc1ccc(S(=O)(=O)N2C[C@@H](O)COC[C@@H]3O[C@H](CC(=O)N[C@@H]4CCN(Cc5ccccc5)C4)CC[C@H]32)cc1,x,x,x,x,x,-8.7
COc1ccc2c3c([nH]c2c1)[C@H](CO)N(Cc1nccs1)CC31CCN(C(=O)C2CCCC2)CC1,x,x,x,x,x,3.6
COc1ccc(/C=C/c2nc(N)nc(-c3ccccc3O)n2)cc1OC,-1.1,13.1,55.2*,-7.3,-4.2,27.6
COc1ccc(CC(=O)Nc2cccc3c2CCCC3)cc1,0.1,-10.0,103.7*,-2.7,8.0,x
CNC[C@@H]1OCCCC[C@H](C)Oc2ccc(NS(=O)(=O)c3c(C)noc3C)cc2C(=O)N([C@@H](C)CO)C[C@H]1C,x,x,x,x,x,5.5
C[C@H]1CN([C@@H](C)CO)C(=O)CCCn2cc(nn2)CO[C@@H]1CN(C)C(=O)CCC(F)(F)F,0.0,-4.8,88.5*,3.7,x,-3.5
Nc1ccn([C@@H]2O[C@H](CO)[C@@H](O)[C@@H]2O)c(=O)n1,-0.1,3.4,-24.7,53.1*,-1.9,2.8
CN(C)S(=O)(=O)N1CCN(S(=O)(=O)c2ccc3ccccc3c2)CC1,-0.1,-6.6,-6.0,7.8,-0.1,-9.9
C[C@@H]1CN([C@H](C)CO)C(=O)c2cc(NC(=O)Nc3ccccc3)ccc2O[C@@H](C)CCCCO[C@H]1CN(C)Cc1ccccc1,x,x,x,x,x,1.8
CCCCn1c(CN2CCN(C(=O)c3ccco3)CC2)nc2c1c(=O)n(C)c(=O)n2C,7.9*,3.7,11.3,-3.2,-1.5,x
ON=C1c2cc(OCCN3CCCCC3)ccc2-c2ccc(OCCN3CCCCC3)cc21,-0.2,15.2,-4.5,-56.2,8.7,x
Cc1noc(C)c1NC(=O)Nc1ccc2c(c1)C(=O)N([C@H](C)CO)C[C@H](C)[C@H](CN(C)S(=O)(=O)c1ccc(Cl)cc1)OCCCC[C@@H](C)O2,x,x,x,x,x,-2.4
CO[C@@H]1CN(C)C(=O)c2ccc(NS(C)(=O)=O)cc2OC[C@H](C)N(C(=O)NC(C)C)C[C@H]1C,x,x,x,x,x,-14.6
O=C(Nc1ccc(O)cc1)c1cc2ccccc2c(=O)s1,0.0,-26.4,32.2,-19.5,-3.6,-65.3
Cc1c(CCO)c(=O)n2c([nH]c3ccccc32)c1C#N,0.0,1.8,2.8,7.3,-1.7,14.2
CC(=O)c1cccc(NC(=O)COc2cc3oc(=O)c(CC(C)O)c(C)c3cc2Cl)c1 (stereo not drawn),0.0,44.7,59.8*,20.5,0.5,41.4
Cc1cccc(NC(=O)CNC(=O)Cn2ncc(Cl)c(Cl)c2=O)c1C,0.3,10.3,100.3*,-57.4,x,x
CCCCn1cnc2c(sc3nc4c(cc32)CSC(C)(C)C4)c1=O,0.2,37.8,31.0,-51.9,4.9,-53.7
Cn1c(=O)c2c(nc(Oc3ccc4ccccc4c3)n2C)n(C)c1=O,0.9,25.8,50.7*,22.0,2.4,21.1
COCC(=O)N(C)C[C@@H]1Oc2cc(C3=CCCC3)ccc2S(=O)(=O)N([C@@H](C)CO)C[C@@H]1C,x,x,x,x,x,-11.3
SMILES,aDG glyco act,TROY NFkB inh,TWEAK Fn14 block,LMP1 NFkB inh,HSP90 inh,LGR2 antag
Cc1ccc(C(=O)Nc2ccccc2C(=O)N2CCCC2)cc1[N+](=O)[O-],0.8,90.4*,100.1*,-3.7,0.5,-1.1
COc1ccc(C2NC(=O)NC3=C2CCc2ccccc23)cc1 (stereo not drawn),0.5,-1.0,7.5,-14.2,3.5,x
COc1ccc2nc(N3CCCCC3)c(/C=C3\SC(=S)NC3=O)cc2c1,0.0,64.2*,21.4,-8.4,1.2,4.9
O=C(NNC1=NS(=O)(=O)c2ccccc21)c1ccc(Cl)cc1,-0.2,-18.6,-0.2,7.7,3.5,9.8
CC(c1ccccc1)c1nnc(NC(=O)Nc2ccccc2F)s1 (stereo not drawn),0.0,-11.8,-22.0,46.1*,-1.1,-47.8
Cn1c(=O)c2c(ncn2CCC(=O)N/N=C/c2cccnc2)n(C)c1=O,0.1,-0.2,84.0*,2.4,0.9,x
COc1cc(OC)cc(C(=O)N[C@H](C(=O)OCC(=O)c2ccc(C)c([N+](=O)[O-])c2)C(C)C)c1,0.0,-6.2,-9.4,84.1*,x,13.8
O=C(/C=C1\NC2(CCCC2)Cc2ccccc21)C(=O)N/N=C/c1ccccc1O,0.4,-29.5,-40.3,43.7*,-2.8,-11.6
N#CC1C(=O)c2ccccc2C1c1ccccc1 (stereo not drawn),0.4,51.9*,-20.0,-3.1,x,-24.5
C[C@H]1CN([C@@H](C)CO)C(=O)Cc2cc(NC(=O)Nc3ccc(F)cc3)ccc2O[C@@H]1CN(C)Cc1ccccc1,x,x,x,x,x,1.4
CC(C)CC#Cc1ccc2c(c1)O[C@H](CN(C)C(=O)CC1CC1)[C@H](C)CN([C@@H](C)CO)S2(=O)=O,x,x,x,x,x,-2.4
Cn1cccc1/C=N/n1c(-c2ccc(Cl)cc2Cl)n[nH]c1=S,-0.1,3.2,4.2,84.1*,1.0,x
NC(=S)NN=C1c2cc(OCCN3CCOCC3)ccc2-c2ccc(OCCN3CCOCC3)cc21,-0.2,75.1*,6.5,-5.4,-1.8,104.2*
O=C(CSc1nnc2ccccn12)NC(=O)Cc1ccccc1,-0.2,0.3,51.5*,5.7,5.7,10.8
CS(=O)(=O)N1CC2(C1)[C@H](c1ccccc1)[C@@H](CO)N2C(=O)C1CCC1,x,x,x,x,x,20.0
CCOC(=O)c1sc(NC(=O)c2cc(-c3ccccc3C)nc3ccccc23)c(C#N)c1C,0.1,68.5*,63.2*,34.4,-3.7,x
COc1ccc(OC)c(CNc2ccc3c(c2)CCC3)c1,-0.1,50.6*,60.5*,1.1,1.1,-35.8
CC(C)c1ccc(C2C3=C(CC(C)(C)CC3=O)NC3=C2C(=O)c2ccccc23)cc1 (stereo not drawn),1.3,36.1,60.5*,-9.5,-0.1,35.8
O=C(c1cnccn1)N1CC(=O)N2[C@H](C1)[C@H](c1ccc(C#CCc3ccccc3)cc1)[C@@H]2CO,x,x,x,x,x,2.3
CCOC(=O)c1c(NC(=O)/C=C/C(=O)O)sc(C)c1-c1ccc(C(C)(C)C)cc1,1.5,89.8*,98.3*,-30.8,-1.5,29.9
CC(C)CC#Cc1ccc2c(c1)O[C@@H](CN(C)C)[C@H](C)CN([C@H](C)CO)S2(=O)=O,x,x,x,x,x,-13.7
CCOC(=O)Nc1ccc2c(c1)N(C(=O)CCN(CC)CC)c1ccccc1S2=O (stereo not drawn),-0.2,54.5*,64.5*,3.2,-2.0,35.8
Cn1cccc1/C=N/n1c(-c2ccc(Cl)cc2)n[nH]c1=S,0.0,10.5,7.5,-5.9,-1.1,6.6
